This note sets out measurements from PubChem BioAssay (NCATS).

Each structure is given as a SMILES string. A number with no mark means an inactive call. Calls come from the whole dose curve; as a rule, active = well fitted curve in the direction sought with a large enough effect; inconclusive = small, poorly fitted or top-dose-only effect, or effect the other way, or another doubt; inactive = no such curve, though single readings can be large or run the other way.

The experiment in a line: Inducers of the Endoplasmic Reticulum Stress Response (ERSR) in human glioma: Validation (AID 504836). Note: 0% is about no effect. The following applies: human glioma cells, ER stress response reporter; series mostly up to 38.3 µM; activation: at the top concentration. Summed up: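 ERSR induction read as luciferase luminescence (Bright-Glo, 10 min at room temperature) in stably transfected human U87-MG glioma cells exposed to compounds for 16 h, using GRP78 as sensor.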
As to `N=C(N)SCCc1cnc[nH]1`, the “activation” value is 0.509%.
The figure for `O=[N+]([O-])c1ccc(CSc2ncnc3c2ncn3[C@@H]2O[C@H](CO)[C@@H](O)[C@H]2O)cc1` is 0.0516%; for `Nc1ncnc2c1nc(Sc1ccc(Cl)cc1)n2[C@H]1OC2COP(=O)(O)O[C@@H]2C1O` (stereo partly specified) it is -2.4%.
With `COc1ccccc1N1CCN(CCN(C(=O)c2ccc(F)cc2)c2ccccn2)CC1`, the “activation” value is -0.86%.
Take `C=CC[C@H](N)C(=O)O`: the “activation” value is -1.86%.
Then `NOCC(=O)O`, with 3.8%.
As to `Nc1c(S(=O)(=O)O)cc(Nc2ccc(Nc3nc(Cl)nc(Nc4ccc(S(=O)(=O)O)cc4)n3)c(S(=O)(=O)O)c2)c2c1C(=O)c1ccccc1C2=O`, the “activation” value is -4.56%.
Take `O=C(c1ccc2c(c1)OCCO2)N1CCCCC1`: the “activation” value was -2.18%.
The figure for `Nc1ncnc2c1ncn2[C@@H]1O[C@H](COP(=O)(O)CP(=O)(O)OP(=O)(O)O)[C@@H](O)[C@H]1O` is -2.21%.
Then `NCCSSCCN`, with -1.02%; and `N.N.N.N.N.N.N.N.N.N.N.N.N.N.O.O.[Ru+4].[Ru+5].[Ru+5]`, with -7%.
